Out of some 320,000 compounds screened, about 22,000 (6.9%) were called active. Roughly 27% stayed inconclusive and do not appear here. What follows is part of a selection rich in actives, with near analogues and random picks from the rest. A number with no mark means an inactive call. Calls follow the shape of the dose curve; as a rule, active = well fitted inhibition curve with a large enough effect; inconclusive = small, poorly fitted or top-dose-only effect, or another doubt; inactive = no such curve, though single readings can be large or run the other way.
Test: Primary qHTS for delayed death inhibitors of the malarial parasite plastid, 96 hour incubation
Conditions: P. falciparum luciferase reporter growth; series mostly up to 28.7 µM; activity change, negative = inhibition: at the top concentration
Summary of the method: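 Luminescence readout: decreased luciferase signal marks inhibited growth of reporter-expressing P. falciparum in infected red cells (2% hematocrit, 0.05% parasitemia final), exposed to compound two generations (96 h, 37 C, 5% CO2).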
% is scaled to controls: 0 for no effect and ±100 for the full control effect; potency is read from the fitted curve at half-maximal effect.

Row | Compound | activity change, negative = inhibition | Potency
1 | COc1ccc(-c2nn3c(-c4ccccc4)nnc3s2)cc1OC | 96.6% | 
2 | CC(=O)N1CC(=O)N(CC(=O)Nc2ccc(Br)cc2)C1=S | 71.4% | 
3 | COc1ccc(C(=O)Nc2ccc3c(c2)OCO3)cc1OC | 155% | 
4 | C=CCn1c(SCc2ccccc2)nc2c1c(=O)[nH]c(=O)n2C | -26.5% | 
5 | CCC1CCCCN1C(=S)Nc1ccc(SC(F)F)cc1 (configuration not stated) | -14.4% | 
6 | COc1cc(S(=O)(=O)N2CCN=C2c2ccccc2)ccc1Cl | -2.8% | 
7 | CC(C(=O)N1CCN(c2ccccc2F)CC1)c1ccc([N+](=O)[O-])cc1 (configuration not stated) |  | 9.28 µM (active)
8 | O=C(NC1CC1)C(Cc1ccccc1)NS(=O)(=O)c1ccccc1F (configuration not stated) | 11.3% | 
9 | C=CCN1CCN(C(=O)CCCc2ccccc2)CC1 | 47% | 
10 | COc1ccc(C(=O)NNc2cc(C)nc(NNC(=O)c3ccc(OC)cc3)n2)cc1 | -5.06% | 
11 | N#C/C(=C\c1cccnc1)C(=O)Nc1ccc(SC(F)F)cc1 | 0.243% | 
12 | Cc1ccc(Nc2nc(N3CCOCC3)nc(N3CCOCC3)n2)cc1Cl | -16.3% | 
13 | O=C(Nc1ccc(N2CCN(C(=O)C3CC3)CC2)cc1)c1cccs1 | -4.99% | 
14 | O=C(O)C(NS(=O)(=O)c1cccc2nsnc12)c1ccccc1 (configuration not stated) | 19.4% | 
15 | Cc1ccc(-n2nc(C)c(C(=O)O)c2-n2cccc2)cc1 | 17.1% | 
16 | COc1cccc2[nH]c(C(=O)NCCc3ccccc3)cc12 | 30.1% | 
17 | CC(OC(=O)Cc1ccc(F)cc1)C(=O)N1CCc2ccccc21 (configuration not stated) | 33.6% | 
18 | CC(C)CCNC(=O)c1cccnc1Sc1ccccc1 | 55.7% | 
19 | O=c1c2ccccc2cnn1Cc1n[nH]c(=S)n1-c1ccccc1F | 24.1% | 
20 | COCC(C)OC(=O)c1c(N)n(CCCN2CCOCC2)c2nc3ccccc3nc12 (configuration not stated) | -41.3% | 
21 | NC(=O)CC(NC(=O)Cc1ccc(Br)cc1)c1ccc(NC2CC3CCC2C3)c([N+](=O)[O-])c1 (configuration not stated) |  | 11.7 µM (active)
22 | COc1ccccc1OCCNC(=O)CCNC(=O)c1ccccc1Cl | -22.2% | 
23 | O=S(=O)(Cc1nnnn1-c1ccc(Br)cc1)c1ccc(F)cc1 | 13.9% | 

Row | Compound | activity change, negative = inhibition | Potency
24 | COc1cc(/C=C(\C#N)c2nc3ccccc3[nH]2)ccc1O | 2.89% | 
25 | CCOc1cc(C2/C(=C(/O)c3ccc(S(=O)(=O)N4CCCCC4)cc3)C(=O)C(=O)N2CCOC)ccc1O (configuration not stated) | 12.9% | 
26 | O=C(NCCc1csc(-c2ccccc2)n1)c1ccccc1F | 0.738% | 
27 | Clc1ccc2c(c1)C1=C(C(c3ccncc3)O2)C(c2ccc(Br)cc2)n2ncnc2N1 (configuration not stated) |  | 3.29 µM (active)
28 | CC(=O)n1cc([C@@H]2C=C(C(=O)N3CCN(Cc4ccc5c(c4)OCO5)CC3)O[C@H](OCc3ccc(CO)cc3)C2)c2ccccc21 |  | 1.65 µM (active)
29 | Cc1snc(SCc2c(F)cccc2Cl)c1C#N | 7.68% | 
30 | O=C(NCCCN1CCCCC1)C1CCCN(c2ncnc3c2nc2n3CCCCC2)C1 (configuration not stated) | 0.744% | 
31 | C=C(C)COc1ccc(-c2n[nH]c(C)c2-c2ccccc2OC)c(O)c1 |  | 11.7 µM (active)
32 | Cc1ccc(Cn2c(C)c3cnn(CC(=O)NCc4ccccn4)c(=O)c3c2C)cc1 | 31.5% | 
33 | COc1cc(NC(=O)C2=CC(c3ccco3)=NS(=O)(=O)N2C)cc(OC)c1OC | 10.9% | 
34 | Cc1cccc(C)c1NC(=O)NC1=CCCN1C | -17.3% | 
35 | COc1ccc(Cl)cc1NC(=O)COc1ccc2c(c1)OCO2 | -14.3% | 
36 | O=C(c1ccc(Cl)s1)N(Cc1nnc(-c2ccccc2Cl)o1)C1CC1 | 9.37% | 
37 | CCN(CC)S(=O)(=O)c1ccc(Cl)c(C(=O)NCCN2CCOCC2)c1 | -25.2% | 
38 | COCCn1cnc2c1c(=O)n(CC(=O)NN)c(=O)n2Cc1ccccc1 | -3.42% | 
39 | COc1ccccc1NC(=S)N1CCN(C(c2ccccc2)c2ccccc2)CC1 | 26.1% | 
40 | CCn1c(SCC(=O)NC2=NCCS2)nnc1C(C)NC(=O)c1ccccc1F (configuration not stated) | 19.2% | 
41 | COC(=O)c1ccc(/C=N/NC(=O)C(=O)N2CCCCCC2)cc1 | 14% | 
42 | Cn1c(=NC(=O)CSCC(=O)N2CCCCC2)sc2ccccc21 | 34.9% | 
43 | COc1cccc(Nc2nnc(SCC(=O)N3CC(C)OC(C)C3)s2)c1 (configuration not stated) | 34.9% | 
44 | Cc1ccc(C(=O)Nc2ccc3c(c2)OCO3)cc1S(=O)(=O)N1CCCCC1 | 46.5% | 
45 | Cc1ccc(S(=O)(=O)N2CCOCC2)cc1NC(=O)CSc1nnc(N)s1 | -4.94% | 
46 | CCOc1ccccc1C(=O)NCc1ccco1 | 9% | 

Row | Compound | activity change, negative = inhibition | Potency
47 | Cc1cc(C)cc(OCC(=O)OCC(=O)NC2CCCC2)c1 | -18.5% | 
48 | Cc1ccc(CN(Cc2cccnc2)C(=S)Nc2cccc(Cl)c2C)cc1 | -17.2% | 
49 | O=C(c1ccco1)N1CCN(C(=O)C2CC(c3ccc(F)cc3)=NO2)CC1 (configuration not stated) |  | 7.38 µM (active)
50 | COc1ccc(C2NC(=O)c3ccccc3N2)cc1 (configuration not stated) | 126% | 
51 | CNc1ccc([N+](=O)[O-])cc1C(=O)O | -4.06% | 
52 | COc1ccc(C(=O)C2CCCN(Cc3cccn3-c3ccccn3)C2)c(C)c1 (configuration not stated) | -17.5% | 
53 | CC(=O)c1ccc(S(=O)(=O)N2CCC(Oc3ccc(-n4cnnn4)cc3)CC2)cc1 | -14.5% | 
54 | CC1CCN(C(=O)COC(=O)CCC(=O)c2cccs2)CC1 | 0.599% | 
55 | CC(=O)c1ccc(N2Cc3ccccc3C2)cc1 | 15.6% | 
56 | CSc1n[nH]c(=S)n1N | -1.76% | 
57 | CC(C(=O)c1ccc(-c2ccccc2)cc1)[n+]1cccc(Br)c1 (configuration not stated) |  | 2.33 µM (active)
58 | O=C(Nc1ncccc1O)c1ccc(C(=O)c2ccccc2)cc1 |  | 0.928 µM (active)
59 | COc1ccccc1NC1=NC(c2ccc(Cl)cc2)N=C(N)N1 (configuration not stated) |  | 0.928 µM (active)
60 | CCCCCCCCCCOC(=O)Cn1c(COc2cccc(OC)c2)[n+](C)c2ccccc21 |  | 3.29 µM (active)
61 | CCOC1CCCCC1NS(=O)(=O)c1ccc(Cl)cc1 (configuration not stated) |  | 9.28 µM (active)
62 | CC1C(=O)NC(=O)C1c1ccccc1 (configuration not stated) | 130% | 
63 | Cc1nc2ccc(C(=O)N3CCN(c4ccccc4)CC3)cc2s1 | -6.37% | 
64 | N#Cc1c(-c2ccc(F)cc2)nc(-c2ccccc2)[nH]c1=O | 6.5% | 
65 | Cc1ccc(F)cc1NC(=O)c1cccc(N(C)C)c1 |  | 11.7 µM (active)
66 | CN(CCc1ccccn1)C(=O)c1ccc(OC2CCN(Cc3ccccn3)CC2)cc1 | 14.8% | 
67 | CS(=O)(=O)N(CC(=O)N1CCCC1)Cc1ccccc1 | 11.3% | 
